Test results from the supplement of paper PMC8866396.
“And” between values parts separate entries of the source, which are not always exact repeats. Equal entries are not always repeated. ± gives the standard deviation of the averaged measurements.

What was measured:
IL-6-GFP PC-9GR = assay: cell viability (CCK-8 OD) relative to DMSO control (fraction of control); higher = more viable cells; conditions: compound concentration: 10 uM; treatment time: 48 h
How it was run: (§1)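 PC-9 and PC-9GR lung cancer cells carrying a lentiviral construct that overexpresses IL-6-GFP were seeded in 96-well plates at 3000 cells/well. Every compound in a purchased 510-compound library was applied at a final 10 μM for 48 h, and a parallel set of plates was kept for GFP imaging. Cell viability was read by CCK-8 absorbance, taking each well's optical density as a ratio to the vehicle control well. Two independent replicates were run.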

IL-6-GFP PC-9 = assay: as above; conditions: compound concentration: 10 uM; treatment time: 48 h
How it was run: as §1

`CC1CC2C3CCC4=CC(=O)C=CC4(C)C3(F)C(O)CC2(C)C1C(=O)CO` (configuration not stated) [Desoximetasone] showed a cell viability (IL-6-GFP PC-9GR) of 0.815 ± 0.23 and a cell viability (IL-6-GFP PC-9) of 1.08 ± 0.093.
`COC1CC2CCC(C)C(O)(O2)C(=O)C(=O)N2CCCCC2C(=O)OC(C(C)CC2CCC(OC(=O)C(C)(CO)CO)C(OC)C2)CC(=O)C(C)/C=C(\C)C(O)C(OC)C(=O)C(C)CC(C)/C=C/C=C/C=C/1C` (configuration not stated) showed a cell viability (IL-6-GFP PC-9GR) of 0.524 ± 0.54 and a cell viability (IL-6-GFP PC-9) of 0.698 ± 0.12.
Work on `CN(C)CCCOc1nn(Cc2ccccc2)c2ccccc12.Cl` [Benzydamine HCl] yielded a cell viability (IL-6-GFP PC-9GR) of 0.996 ± 0.23 and a cell viability (IL-6-GFP PC-9) of 0.549 ± 0.52.
`COc1ccc2cc1Oc1ccc(cc1)CC1c3cc(c(OC)cc3CCN1C)Oc1c(O)c(OC)cc3c1C(C2)N(C)CC3` (configuration not stated) [Fangchinoline] showed a cell viability (IL-6-GFP PC-9GR) of 1.18 ± 0.33 and a cell viability (IL-6-GFP PC-9) of 1.09 ± 0.13.
`COc1cccc2c1C(=O)c1c(O)c3c(c(O)c1C2=O)CC(O)(C(=O)CO)CC3OC1CC(N)C(O)C(C)O1.Cl` (configuration not stated) [Epirubicin HCl] showed a cell viability (IL-6-GFP PC-9GR) of 0.141 ± 0.14 and a cell viability (IL-6-GFP PC-9) of 0.1407 ± 0.00071.
In the case of `CN(C)C/C=C/C(=O)Nc1cc2c(Nc3ccc(F)c(Cl)c3)ncnc2cc1OC1CCOC1.O=C(O)/C=C\C(=O)O.O=C(O)/C=C\C(=O)O` (configuration not stated) [Afatinib (BIBW2992) Dimaleate], the cell viability (IL-6-GFP PC-9GR) is reported as 0.22 ± 0.11 and the cell viability (IL-6-GFP PC-9) is reported as 0.167 ± 0.22.
`CC(=O)OC1C(=O)C2(C)C(O)CC3OCC3(OC(C)=O)C2C(OC(=O)c2ccccc2)C2(O)CC(OC(=O)C(O)C(NC(=O)c3ccccc3)c3ccccc3)C(C)=C1C2(C)C` (configuration not stated) [Paclitaxel] gave a cell viability (IL-6-GFP PC-9GR) of 0.576 ± 0.036 and a cell viability (IL-6-GFP PC-9) of 0.57 ± 0.026.
`C=C1CCC2C(C)(COC(=O)CCC(=O)O)C(OC(=O)CCC(=O)O)CCC2(C)C1/C=C/C1=CCOC1=O` (configuration not stated) [Dehydroandrographolide Succinate] gave a cell viability (IL-6-GFP PC-9GR) of 0.966 ± 0.062 and a cell viability (IL-6-GFP PC-9) of 1.16 ± 0.016.
`C=CC(=O)Nc1cccc(Oc2nc(Nc3ccc(N4CCN(C)CC4)cc3)nc3ccsc23)c1` gave a cell viability (IL-6-GFP PC-9GR) of 0.393 ± 0.19 and a cell viability (IL-6-GFP PC-9) of 0.465 ± 0.07.
`Cl.c1ccc(CN(CC2=NCCN2)c2ccccc2)cc1` [Antazoline HCl] gave a cell viability (IL-6-GFP PC-9GR) of 0.998 ± 0.082 and a cell viability (IL-6-GFP PC-9) of 1.31 ± 0.11.
In the case of `CC(C)(C)c1nc(-c2cccc(NS(=O)(=O)c3c(F)cccc3F)c2F)c(-c2ccnc(N)n2)s1.CS(=O)(=O)O` [Dabrafenib Mesylate], the cell viability (IL-6-GFP PC-9GR) is reported as 0.922 ± 0.18 and the cell viability (IL-6-GFP PC-9) is reported as 0.921 ± 0.19.
In the case of `Cc1nc(Nc2ccc(F)cc2)nc(N2CCc3ccccc3C2C)c1C.Cl` (configuration not stated) [Revaprazan Hydrochloride], the cell viability (IL-6-GFP PC-9GR) is reported as 1.63 ± 0.64 and the cell viability (IL-6-GFP PC-9) is reported as 1.14 ± 0.043.
Compound `O.S=c1nc[nH]c2nc[nH]c12` [6-Mercaptopurine (6-MP) Monohydrate] has a cell viability (IL-6-GFP PC-9GR) of 0.92 ± 0.11 and a cell viability (IL-6-GFP PC-9) of 0.978 ± 0.19.
`CC(=O)OCC(=O)C1(O)C(C)CC2C3CCC4=CC(=O)C=CC4(C)C3(F)C(O)CC21C` (configuration not stated) [Dexamethasone Acetate] gave a cell viability (IL-6-GFP PC-9GR) of 0.9 ± 0.23 and a cell viability (IL-6-GFP PC-9) of 0.945 ± 0.21.
Work on `COC1=C(OC)C(=O)C(CCCCCCCCCCO)=C(C)C1=O` [Idebenone] yielded a cell viability (IL-6-GFP PC-9GR) of 1.12 ± 0.088 and a cell viability (IL-6-GFP PC-9) of 0.816 ± 0.0099.
Work on `Nc1nc(N)c2nc(-c3ccccc3)c(N)nc2n1` [Triamterene] yielded a cell viability (IL-6-GFP PC-9GR) of 0.591 ± 0.14 and a cell viability (IL-6-GFP PC-9) of 0.842 ± 0.038.
In the case of `CC12CCC(CC1)C(C)(C)O2` [Eucalyptol], the cell viability (IL-6-GFP PC-9GR) is reported as 1.29 ± 0.37 and the cell viability (IL-6-GFP PC-9) is reported as 1.33 ± 0.048.
In the case of `N#CCC(C1CCCC1)n1cc(-c2ncnc3[nH]ccc23)cn1` (configuration not stated), the cell viability (IL-6-GFP PC-9GR) is reported as 1.08 and 1.17 and the cell viability (IL-6-GFP PC-9) is reported as 1.11 and 0.753.
In the case of `Cc1cnc(Nc2ccc(OCCN3CCCC3)cc2)nc1Nc1cccc(S(=O)(=O)NC(C)(C)C)c1`, the cell viability (IL-6-GFP PC-9GR) is reported as 0.186 ± 0.081 and the cell viability (IL-6-GFP PC-9) is reported as 0.3 ± 0.12.
`CCOC(=O)c1c(N)sc2c1CCN(Cc1ccccc1)C2.Cl` [Tinoridine hydrochloride] showed a cell viability (IL-6-GFP PC-9GR) of 1.12 ± 0.27 and a cell viability (IL-6-GFP PC-9) of 1.12 ± 0.061.
`Nc1ccc(S(=O)(=O)Nc2ccnn2-c2ccccc2)cc1` [Sulfaphenazole] showed a cell viability (IL-6-GFP PC-9GR) of 1.15 ± 0.36 and a cell viability (IL-6-GFP PC-9) of 1.29 ± 0.11.
Work on `CC1(C)CCC(C)(C)c2cc(NC(=O)c3ccc(C(=O)O)cc3)ccc21` [Tamibarotene] yielded a cell viability (IL-6-GFP PC-9GR) of 1.55 ± 0.76 and a cell viability (IL-6-GFP PC-9) of 1.28 ± 0.11.
`O=C(O)CCCN1CCC(OC(c2ccc(Cl)cc2)c2ccccn2)CC1.O=S(=O)(O)c1ccccc1` (configuration not stated) [Bepotastine Besilate] showed a cell viability (IL-6-GFP PC-9GR) of 0.9937 ± 0.0023 and a cell viability (IL-6-GFP PC-9) of 0.84 ± 0.015.
`O=C1OC(OC(=O)c2cccnc2Nc2cccc(C(F)(F)F)c2)c2ccccc21` (configuration not stated) [Talniflumate] gave a cell viability (IL-6-GFP PC-9GR) of 1 ± 0.022 and a cell viability (IL-6-GFP PC-9) of 0.967 ± 0.02.
In the case of `CC(=O)OC1CCC2(C)C(CCC3(C)C2C(=O)C=C2C4C(C)C(C)CCC4(C)CCC23C)C1(C)C(=O)O` (configuration not stated), the cell viability (IL-6-GFP PC-9GR) is reported as 0.941 ± 0.28 and the cell viability (IL-6-GFP PC-9) is reported as 1.09 ± 0.16.
Work on `CN1CCC(=C2c3ccccc3CCc3cccnc32)CC1.O=C(O)/C=C\C(=O)O.O=C(O)/C=C\C(=O)O` [Azatadine dimaleate] yielded a cell viability (IL-6-GFP PC-9GR) of 0.981 ± 0.12 and a cell viability (IL-6-GFP PC-9) of 0.513 ± 0.013.
